From article PMC5540273 (PLoS ONE, 2017)

Experiments:
Settings in all cases: concentration: 1 μM, replicates: in singlicate; n = 1
PFTAIRE2 = tested on: PFTAIRE2
PFTK1 = tested on: T1, PFTK1
T1 construct: gene CDK14

PHKG1 = tested on: PHKG1
PHKG2 = tested on: PHKG2
PIK3C2B = tested on: PIK3C2B
PIK3C2G = tested on: PIK3C2G
PIK3CA = tested on: PIK3CA
PIK3CB = tested on: PIK3CB
PIK3CD = tested on: PIK3CD
PIK3CG = tested on: PIK3CG
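Also: KINOMEscan kinase panel screen.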

Structure (SMILES)	%Inh (PFTAIRE2) [%]	%Inh (PFTK1) [%]	%Inh (PHKG1) [%]	%Inh (PHKG2) [%]	%Inh (PIK3C2B) [%]	%Inh (PIK3C2G) [%]	%Inh (PIK3CA) [%]	%Inh (PIK3CB) [%]	%Inh (PIK3CD) [%]	%Inh (PIK3CG) [%]
CC(C)c1ccc(O)cc1Nc1ccnc2ccc(C(F)(F)F)cc12 [GW482059]	1	0	0	0	0	15	0	0	25	0
Cc1ccccc1-c1cc(-c2c[nH]nc2-c2ccccn2)ccn1 [GW680061]	0	0	0	0	0	0	0	0	4	0
Cc1cccc2c(-c3ccncn3)c(-c3ccc(F)cc3)nn12 [GW515532]	9	8	0	0	0	0	0	0	5	0
Cc1ccc(NC(=O)Nc2ccc(Cl)c(C(F)(F)F)c2)cc1-c1ccc(C(=O)Nc2ccncc2)cc1 [GSK1398470]	21	0	23	4	0	2	9	0	0	10
O=C1NC(=O)C(c2ccc(Cl)cc2)=C1Nc1ccc(O)cc1 [SB-340867]	13	0	0	0	0	0	0	0	0	17
Cc1c(Cn2c(C)c(C)n3c(=O)cc(N4CCOCC4)nc23)cccc1C(F)(F)F [GSK2328680]	8	10	0	0	4	0	20	99.1	80	4
CNc1nc(-c2ccc3c(N)n[nH]c3c2)cc(N2C[C@@H](C(=O)Nc3ccccc3)CC[C@H]2C)n1 [GSK2298859]	3	17	0	15	0	0	0	0	0	0
CS(=O)(=O)CCNCc1nc(-c2ccc3ncnc(Nc4ccc(OCc5ccccc5)c(Cl)c4)c3c2)cs1.Cl [GW582764]	7	3	0	0	0	0	0	0	0	0
CS(=O)(=O)CCNCc1nc(-c2ccc3ncnc(Nc4ccc5c(cnn5Cc5ccccc5)c4)c3c2)cs1.Cl.Cl [GW569716]	0	6	0	0	53	0	0	0	1	0
CCn1c(-c2c(N)noc2C)nc2cnccc21 [SB-737856]	15	33	0	0	1	0	0	100	3	0
COc1ccc(CSc2nnc(-c3ccc4ncsc4c3)o2)cc1C(F)(F)F	0	0	0	15	0	0	0	12	0	5
COc1nccc(-c2c(-c3ccc(F)cc3)ncn2CCCN2CCOCC2)n1 [SB-282852]	0	0	13	0	8	8	0	0	0	37
Cn1cncc1C(=O)NC1CCN(c2ccnc(Nc3ccc(F)cc3)n2)C1 (centres unmarked) [GSK1379717]	10	11	0	6	5	0	0	0	0	0
Cc1ccc(-c2nc(Nc3ccncc3)c3ccccc3n2)s1 [GSK189015]	22	28	9	0	0	0	0	0	0	0
Cc1ccc(NC(=O)Nc2ccccc2)cc1-c1ccc(C(=O)Nc2ccncc2)cc1 [GSK1398471]	25	27	0	2	27	0	29	0	0	14
CCn1c(-c2ccccc2)nc2cnccc21 [SB-733416]	0	27	0	0	0	0	0	0	13	0
Cc1ccc(NC(=O)Nc2ccc(Cl)cc2)cc1-c1ccc(C(=O)Nc2ccncc2)cc1 [GSK1398472]	0	12	0	0	0	0	0	36	0	0
CC[C@@H]1CO[C@H](C(=O)Nc2ccccc2)CN1c1cc(-c2ccc3c(N)n[nH]c3c2)nc(NC)n1 [GSK2376236]	23	28	0	11	0	0	0	0	0	6
CNc1cc(-c2ccc3c(N)n[nH]c3c2)nc(N)n1 [GSK2224810]	0	18	0	18	0	0	0	9	1	5
COc1ccc(Nc2nccc(NCCNC(=O)Nc3cc(C)ccc3C)n2)cc1 [GSK1379899]	9	32	0	0	90	0	86	0	0	68
Cn1cnc2c(N)ncnc21 [SKF-97623]	0	0	0	0	0	0	0	0	0	4
COc1ccc(Nc2nccc(-c3ccc(NC(=O)c4cc5cc(F)ccc5[nH]4)cc3)n2)cc1 [GSK1229496]	0	13	0	0	0	0	0	0	0	2
Cc1ccc(NC(=O)c2ccc(Cl)cc2)cc1-c1ccc(C(=O)Nc2ccncc2)cc1 [GSK1398467]	0	0	0	16	0	0	0	0	0	0

Structure (SMILES)	%Inh (PFTAIRE2) [%]	%Inh (PFTK1) [%]	%Inh (PHKG1) [%]	%Inh (PHKG2) [%]	%Inh (PIK3C2B) [%]	%Inh (PIK3C2G) [%]	%Inh (PIK3CA) [%]	%Inh (PIK3CB) [%]	%Inh (PIK3CD) [%]	%Inh (PIK3CG) [%]
Cc1cnc(N)c(/C=C/c2cncc(C(=O)NCCc3ccc(Cl)cc3Cl)c2)c1.Cl [GSK190937]	0	9	0	19	0	2	0	1	0	4
O=C1NC(=O)C(c2ccc(Cl)cc2)=C1Nc1cccc(Cl)c1 [SB-317651]	0	1	0	0	13	0	9	96.7	0	38
FC(F)(F)c1ccccc1-c1cc(-c2c[nH]nc2-c2ccccn2)ccn1 [GW679396]	10	14	3	4	0	0	0	18	0	3
CC(=O)c1c(C)c2cnc(Nc3ccc(N4CCNCC4)cn3)nc2n(C2CCCC2)c1=O	0	5	10	12	0	0	3	0	0	12
COC(=O)C(Cc1ccccc1)NC(=O)NC1CCN(c2ccnc(Nc3ccc(F)cc3)n2)C1 (centres unmarked) [GSK1379714]	14	0	2	0	0	73	0	0	27	1
CN1c2ccc(-c3ccc(C(N)=O)cc3)cc2-c2[nH]ncc2S1(=O)=O	0	0	0	14	0	0	0	0	0	0
COc1ccc2cc(-c3nc(-c4ccccc4C(C)C)[nH]c3-c3ccncc3)ccc2c1 [SB-660566]	12	17	0	0	0	0	0	0	0	0
COc1cccc(CNC(=O)NC2CCN(c3ccnc(Nc4ccc(F)cc4)n3)C2)c1 (centres unmarked) [GSK1379723]	7	0	0	26	0	0	0	0	2	0
Cc1ccccc1Cn1ccn2c(=O)cc(N3CCOCC3)nc12 [GSK2269905]	0	12	0	0	0	0	0	99.9	57	0
Fc1ccc(-c2nc3n(c2-c2ccncc2)CCS3)cc1 [GI98581]	11	16	0	0	92.7	0	91.9	0	0	81
Cc1c(Cn2c3ccccc3n3c(=O)cc(N4CCOCC4)nc23)cccc1C(F)(F)F [GSK2306394]	14	21	12	18	9	3	1	98.4	52	0
O=c1cc(N2CCOCC2)nc2n(Cc3cccc(Cl)c3Cl)c3ccccc3n12 [GSK2299009]	29	19	7	3	0	0	7	97.5	3	1
Nc1ncnc2occ(-c3ccc4c(c3)CCN4C(=O)Cc3cc(F)ccc3F)c12 [GSK2645446]	12	10	0	0	14	0	0	0	0	5
CNCc1ccc2nc(NC(=O)c3ccc(C(C)(C)C)cc3)cn2c1	6	0	5	0	91.5	0	89	16	22	40
COc1ccc(Nc2nccc(N3CCC(NC(=O)C(C)c4ccc(Cl)cc4)C3)n2)cc1 (centres unmarked) [GSK1379735]	0	28	4	0	0	0	0	0	0	0
Cl.Cl.Cl.N#Cc1ccc(CCNc2nccc(-c3cccc(CN4CCNCC4)c3)n2)cc1 [GSK2137462]	16	14	25	23	0	0	1	13	0	12
CC(C)c1cc(-c2ccc3c(N)n[nH]c3c2)nc(N)n1 [GSK2250882]	26	4	1	5	0	0	0	0	0	5
CCc1ccc(-c2ccc3c(c2)-c2n[nH]cc2S(=O)(=O)N3C)cc1	0	0	0	0	0	0	0	0	0	0
CCCCc1nn2ncccc2c1-c1ccnc(NC2CC2)n1 [GW684374]	13	18	0	0	0	0	0	0	0	0
CNc1nc(-c2ccc3c(N)n[nH]c3c2)cc(N2C[C@@H](C(=O)NC3CCCCC3)OC[C@H]2C)n1 [GSK2375584]	13	25	3	13	0	0	4	34	0	9
Cn1cncc1-c1cc2c(Nc3ccc(OCc4ccccc4)cc3)ncnc2cn1 [GW281179]	9	20	4	0	24	0	0	0	0	0
Nc1nccc(-c2c(-c3ccc(F)cc3)ncn2C2CCN(Cc3ccccc3)CC2)n1 [SB-219980]	5	0	1	0	17	52	0	4	35	7
Nc1cccc(-c2ccc3c(N)n[nH]c3c2)n1 [GSK2192730]	20	0	0	6	5	0	18	0	0	15

Structure (SMILES)	%Inh (PFTAIRE2) [%]	%Inh (PFTK1) [%]	%Inh (PHKG1) [%]	%Inh (PHKG2) [%]	%Inh (PIK3C2B) [%]	%Inh (PIK3C2G) [%]	%Inh (PIK3CA) [%]	%Inh (PIK3CB) [%]	%Inh (PIK3CD) [%]	%Inh (PIK3CG) [%]
CSc1ccc(-c2nc3n(c2-c2ccncc2)CCC3)cc1 [SKF-105561]	1	2	5	0	19	21	0	0	0	23
Fc1ccc(-c2nn3cccc(F)c3c2-c2ccncc2)cc1 [GW475620]	0	20	0	0	0	15	0	0	25	0
COc1ccc(Nc2nccc(N3CCC(NC(=O)c4cc5ccccc5s4)C3)n2)cc1 (centres unmarked) [GSK1379738]	16	4	0	0	0	0	0	0	0	0
O=C(Nc1n[nH]c2nc(-c3ccco3)c(Br)cc12)C1CCN(Cc2ccccc2)C1.O=C(O)[C@H](O)[C@@H](O)C(=O)O (centres unmarked) [SB-742034]	0	27	3	4	16	13	0	2	0	4
Fc1ccc(-c2nc[nH]c2-c2ccncc2)cc1 [SB-217360]	12	0	0	3	0	0	12	0	0	0
CNC(=O)c1ccc(C)c(-n2c(C)cc(OCc3ccc(F)cc3F)c(Br)c2=O)c1	0	8	5	0	0	0	0	0	0	0
COc1ccc(-c2coc3ccc(-c4nnc(C)o4)cc23)cc1	0	9	0	20	0	21	0	0	0	12
COC(=O)C(NC(=O)NC1CCN(c2ccnc(Nc3ccc(F)cc3)n2)C1)c1ccccc1 (centres unmarked) [GSK1379712]	14	17	0	0	14	0	1	5	23	9
COc1cc2ncnc(Nc3cccc(Br)c3)c2cc1OC.Cl [GI230329]	14	16	15	0	8	0	0	2	0	0
NS(=O)(=O)c1cccc(N/C=C2\C(=O)Nc3ccc(S(=O)(=O)Cc4c(Cl)cccc4Cl)cc32)c1 [GSK398099]	26	5	0	0	4	0	16	0	0	41
Cc1nccc(-c2c(-c3ccc(F)cc3)ncn2CCCN2CCOCC2)n1.Cl [SB-282975]	24	2	33	89	0	22	0	20	49	0
O=C(Nc1n[nH]c2nc(-c3cccs3)c(Br)cc12)C1CCCC1 [SB-743341]	9	20	2	12	0	5	5	61	0	0
COc1cccc(NC(=O)Nc2ccc(C)c(-c3ccc(C(=O)Nc4ccncc4)cc3)c2)c1 [GSK1398474]	27	0	0	17	100	0	99.9	0	0	99.9
COc1ccc(Nc2nccc(N3CCC(NC(=O)C(C)c4ccc(Cl)cc4)CC3)n2)cc1 (centres unmarked) [GSK1379812]	8	5	0	16	15	0	21	22	0	12
CS(=O)(=O)Cc1ccc(Nc2nccc(-c3c(-c4cccc(NC(=O)C5CCCCC5)c4)nn4ncccc34)n2)cc1 [GSK350559]	0	18	4	9	0	27	12	4	0	4
O=C(Nc1n[nH]c2cc(-c3ccsc3)ccc12)C1CC1 [SB-732932]	13	5	21	0	14	0	3	8	0	6
COc1cccc(C2=C(Nc3cc(Cl)c(O)c(Cl)c3)C(=O)NC2=O)c1 [SB-390767]	8	0	0	0	0	0	0	0	0	0
O=C(Nc1n[nH]c2nc(-c3cccs3)c(Br)cc12)C1CC1 [SB-735297]	18	14	0	0	0	0	0	22	0	10
COC(=O)c1cccc(NC(=O)NC2CCN(c3ccnc(Nc4ccc(F)cc4)n3)C2)c1 (centres unmarked) [GSK1379725]	5	16	0	0	0	0	0	0	0	0
CC(=O)c1c(C)c2cnc(Nc3ccn(C)n3)nc2n(C2CCCC2)c1=O	0	0	0	2	0	0	0	0	18	61
CC(=O)c1cccc(NC(=O)NC2CCN(c3ccnc(Nc4ccc(F)cc4)n3)C2)c1 (centres unmarked) [GSK1379710]	26	14	0	1	0	0	0	0	24	7
COc1ccc(CSc2nnc(-c3ccc4c(c3)CCO4)o2)cc1	0	0	0	25	0	0	0	0	0	0
